Only some compounds are listed: those with a hit (about 7.9% of all), similar ones and a draw of the others.
MCF10A rerep – induces DNA re-replication in MCF 10a normal breast cells | Potency, µM (titrated, usually from 46.1 µM), without a hit: at the highest dose activity, positive = re-replication, hits mostly activators | MCF 10A DNA re-replication, Hoechst nuclear intensity, 48 h | hit rate 2.9% among 350,000; also: % of control where 0% means no effect; nearly all actives have a fitted effect of over 50% in size
SW480 rereplic – induces DNA re-replication in SW480 colon adenocarcinoma cells; SW480 DNA re-replication, Hoechst DNA content imaging, 48 h; Potency, µM (series often up to 46.1 µM), without a hit: at the top dose re-replication activation, most hits filed as activators; hit rate 1.8% among 340,000; also: % of control where 0% means no effect; nearly all actives have a fitted effect of over 55% in size
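Cells (250 per well) received 23 nL compound or DMSO by pin tool and were kept 48 hr at 37 C, 5% CO2. Nuclei were then stained with Hoechst for 40 min and scanned for DNA content.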
HT1080 IDH1KD tx – kills HT-1080 cells with IDH1 knockdown. HT-1080 IDH1 knockdown viability, ATP luminescence, 48 h. Potency, µM (doses to about 46.1 µM), for the others: at the highest dose activity, negative = toxicity, hits mostly cytotoxic. hit rate 2% among 360,000. AID 686971;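 also: 0% = DMSO wells and -100% = cell-free medium wells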
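HT-1080-IDH1KD cells (IDH1 knocked down), 750/well in RPMI with 5% FBS, treated with compound 48 h at 37 degrees C. Viability by CellTiter-Glo luminescence, normalised to DMSO and no-cell wells; concentration-response curves classed.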
KB-3-1 tox – kills parental KB-3-1 adenocarcinoma cells. KB-3-1 viability, CellTiter-Glo ATP luminescence, 72 h. Potency, µM (titrated, usually from 46.1 µM), most hits filed as cytotoxic. hit rate 1.4% among 400,000; also: % is scaled to controls: 0 for no effect and ±100 for the full control effect; nearly all actives have a fitted effect of over 60% in size
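KB-3-1 cells, DMEM (no phenol red) + 10% FBS; compound by pin transfer, 72 h, 37 °C. Readout: CellTiter-Glo luminescence after 10 min. Data normalized, curve-fitted.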
HT1080-NT tox – kills 2HG-producing HT-1080-NT fibrosarcoma cells. HT-1080-NT fibrosarcoma viability, CellTiter-Glo ATP luminescence, 48 h. Potency, µM (doses to about 46.1 µM), for inactives: top-dose activity, negative = less viability, most hits filed as cytotoxic. hit rate 1.6% among 360,000. AID 686970;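 also: NT is the 2HG producing partner of a matched IDH1 knockdown line; 0% = DMSO-treated cells and -100% = media-only wells without cells; nearly all actives have a fitted effect of over 55% in size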
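HT-1080-NT; 750 cells/well; 5% FBS RPMI; 48 h compound, 37 degrees C; CellTiter-Glo luminescence; curve fitting and curve-class assignment.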
KB-V1 cytotox – KB-V1 MDR subline cytotoxicity | KB-V1 MDR cells viability, CellTiter-Glo, 72 h | Potency, µM (series often up to 46.1 µM), most hits filed as cytotoxic | hit rate 3.4% among 400,000 | AID 1347076; also: % is scaled to controls: 0 for no effect and ±100 for the full control effect; nearly all actives have a fitted effect of over 60% in size
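KB-V1, DMEM (no phenol red) + 10% FBS; cpd pin-transferred, titration series; 72 h, 37 degrees C; CellTiter-Glo, luminescence. Data normalized, curve-fit.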
Numbers without * were called inactive; i = inactive; ? = inconclusive; · = no result given; [ ] = dose if it differs, or a comment. Calls follow the shape of the dose curve; as a rule, active = well fitted curve in the direction sought with a large enough effect; inconclusive = small, poorly fitted or top-dose-only effect, or another doubt; inactive = no such curve, though single readings can be large; an effect the other way counts as inactive or inconclusive. Potency is read from the fitted curve at half-maximal effect.

SMILES	MCF10A rerep	SW480 rereplic	HT1080 IDH1KD tx	KB-3-1 tox	HT1080-NT tox	KB-V1 cytotox
C/C(=N\NC(=O)c1ccccc1O)c1c(O)cc(C)oc1=O	?	5.8µM*	10µM*	i	?	?
O=C(CNc1ccc2ccccc2c1)NNC1=NCCC1	-12%	-5%	0%	i	-1%	i
CCN(CC)CCNc1ccc(C)c2sc3ccc(O)cc3c(=O)c12	5%	?	?	?	-23%	4.6µM*
CNC(=S)N(CCc1ccc(OC)c(OC)c1)Cc1cc2c(C)cc(C)cc2[nH]c1=O	-4%	-3%	14%	i	11%	i
COc1ccc(NC(=O)c2sc3nc(N4CCCC4)c4c(c3c2N)CC(C)(C)OC4)c(OC)c1	?	2.9µM*	-2%	i	-1%	i
O=[N+]([O-])c1ccc2nc(NCCCO)nc(-c3ccccc3)c2c1	15µM*	24%	-17%	i	-21%	?
Cc1cc(Nc2ccc(Cl)cc2)nc(-c2ccccc2O)n1	?	?	?	i	?	i
CC(/C=N/n1c(-c2n[nH]c3c2CCC3)n[nH]c1=S)=C\c1ccco1	4%	-3%	-2%	i	-11%	i
CCCCn1nc(C(=O)N(C)CC(=O)Nc2ccc(F)c(F)c2F)ccc1=O	-6%	-6%	-7%	i	10%	15µM*
COc1ccc(CNC(=O)C2Cc3c(-c4ccc5c(c4)OCO5)ccnc3O2)cc1OC (configuration not stated)	·	·	?	21µM*	?	9.2µM*
Cc1ccc(S(=O)(=O)N(C(=O)c2ccncc2)c2ccc3oc4c(c3c2)CCCC4)cc1[N+](=O)[O-]	15µM*	14%	1%	i	1%	?
O=S(=O)(c1ccc(-c2csc(Nc3ccc(Br)cc3)n2)cc1)N1CCCC1	24%	9%	?	?	?	?
COc1ccc(NC(=O)c2nc(SC)ncc2Cl)cc1	7%	-7%	10%	i	3%	i
CN1CCN(Cc2c(O)ccc3cc(-c4ccccn4)c(=O)oc23)CC1	23µM*	9.2µM*	11%	i	10%	?
CCOc1ccc(OCC)c(NC(=O)CCc2nc3cccnc3n2-c2ccccc2)c1	·	·	·	i	·	i
CN(C)/C=C1\N=C(c2cccs2)OC1=O	-1%	-2%	10%	i	8%	i
C(=N\NC1=Nc2cccc3cccc1c23)/c1ccccc1	?	3%	-5%	i	-2%	i
CN(C)S(=O)(=O)c1ccc(C(=O)Nc2ccccc2F)cc1	-6%	1%	0%	i	-2%[9.24 µM]	i
CCC(C)(C)n1nnnc1CN(Cc1ccco1)Cc1cc2cc3c(cc2[nH]c1=O)OCO3	18%	15%	5%	i	6%	?
COc1ccc2[nH]c(=O)c(CN(C3CCCCC3)C(c3nnnn3Cc3ccco3)C(C)C)cc2c1 (configuration not stated)	?	13%	-24%	?	-16%	12µM*
Cc1ccc(S(=O)(=O)N2c3ccccc3-c3c(ssc3=S)C2(C)C)cc1	?	?	?	?	-3%	21µM*
O=C(Oc1cccc2cccnc12)c1cccs1	5.2µM*	?	6.5µM*	?	15µM*	12µM*
CC(=O)N1N=C(c2ccco2)CC1c1ccco1 (configuration not stated)	1%	-2%	19%	i	22%	i
O=C(Cc1sc(Nc2ccccc2)nc1-c1ccccc1)NCc1ccccc1	?	?	?	16µM*	?	?
